# In PubChem BioAssay (NCATS):
# Unmarked numbers belong to inactive results. Inconclusive results are not listed. A call without a number means that no potency is given here. Calls of active or inactive are those of the source. Calls follow the shape of the dose curve; as a rule, active = well fitted curve in the direction sought with a large enough effect; inconclusive = small, poorly fitted or top-dose-only effect, or another doubt; inactive = no such curve, though single readings can be large; an effect the other way counts as inactive or inconclusive.
# Key:
# [1] = molecular target: Ubiquitin carboxyl-terminal hydrolase 1 (Homo sapiens) (UniProt O94782); assay: Inhibitors of USP1/UAF1: Pilot qHTS (AID 504865); also: nearly all actives have a fitted effect of over 35% in size; also: potency is read from the fitted curve at half-maximal effect
# Sequence of Ubiquitin carboxyl-terminal hydrolase 1 (Homo sapiens) (O94782 whole entry, looked up): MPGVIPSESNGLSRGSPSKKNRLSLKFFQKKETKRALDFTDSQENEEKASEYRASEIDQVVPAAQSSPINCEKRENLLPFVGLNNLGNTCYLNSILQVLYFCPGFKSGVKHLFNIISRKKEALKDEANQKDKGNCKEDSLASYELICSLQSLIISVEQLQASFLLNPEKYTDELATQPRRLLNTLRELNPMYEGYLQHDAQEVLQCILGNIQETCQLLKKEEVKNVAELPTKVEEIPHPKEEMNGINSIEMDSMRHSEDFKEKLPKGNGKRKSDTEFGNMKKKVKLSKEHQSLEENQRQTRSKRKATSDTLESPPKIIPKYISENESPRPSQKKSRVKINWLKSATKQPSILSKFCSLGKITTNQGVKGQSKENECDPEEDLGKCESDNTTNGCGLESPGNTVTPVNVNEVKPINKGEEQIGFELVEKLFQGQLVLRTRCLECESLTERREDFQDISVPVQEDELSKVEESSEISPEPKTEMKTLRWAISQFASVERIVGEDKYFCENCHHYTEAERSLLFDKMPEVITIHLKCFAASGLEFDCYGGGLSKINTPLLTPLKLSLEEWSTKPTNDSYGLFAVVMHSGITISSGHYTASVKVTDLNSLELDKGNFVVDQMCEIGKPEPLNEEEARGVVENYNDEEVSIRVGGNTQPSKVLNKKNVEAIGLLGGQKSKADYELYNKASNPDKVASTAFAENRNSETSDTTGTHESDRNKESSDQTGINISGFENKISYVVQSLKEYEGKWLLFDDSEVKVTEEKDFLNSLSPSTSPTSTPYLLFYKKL
# Procedure, shortened: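 USP1/UAF1 complex (1nM) preincubated with compound 15 min at room temperature, then Ub-Rho substrate (150nM final) added. Fluorescence read kinetically at 480/540 nm, 6 reads every 60 seconds. Buffer: 50mM HEPES pH 7.8, 0.5mM EDTA, 0.1 mg/ml BSA, 1mM TCEP, 0.01% Tween-20.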
# [2] = molecular target: DNA dC->dU-editing enzyme APOBEC-3G (Homo sapiens) (UniProt Q9HC16); assay: qHTS for inhibitors of Vif-A3G interactions: Validation (AID 588379); also: potency is read from the fitted curve at half-maximal effect
# Sequence of DNA dC->dU-editing enzyme APOBEC-3G (Homo sapiens) (Q9HC16 whole entry, looked up): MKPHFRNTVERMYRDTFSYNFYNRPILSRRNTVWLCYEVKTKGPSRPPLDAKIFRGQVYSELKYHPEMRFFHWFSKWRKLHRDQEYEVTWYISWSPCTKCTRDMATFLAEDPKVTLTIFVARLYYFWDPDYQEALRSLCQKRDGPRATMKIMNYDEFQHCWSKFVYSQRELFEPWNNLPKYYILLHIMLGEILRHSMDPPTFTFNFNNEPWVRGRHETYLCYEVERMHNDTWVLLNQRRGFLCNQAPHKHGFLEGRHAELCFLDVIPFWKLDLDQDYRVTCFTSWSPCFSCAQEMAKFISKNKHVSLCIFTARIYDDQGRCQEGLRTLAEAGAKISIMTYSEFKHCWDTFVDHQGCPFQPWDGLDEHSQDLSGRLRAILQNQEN
# Procedure, shortened: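 HeLa cells stably expressing Vif and A3G-eYFP, 700 cells/well, incubated overnight at 37 deg C, then exposed to compound overnight at 37 deg C. Inhibition of Vif-mediated degradation read as increased yellow fluorescence (Ex 488/Em 500-530) by laser-scanning cytometry.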
# [3] = molecular target: Cytochrome P450 3A4 (Homo sapiens) (UniProt P08684); assay: qHTS Assay for Inhibitors and Substrates of Cytochrome P450 3A4 (AID 884); also: nearly all actives have a fitted effect of over 50% in size; also: potency is read from the fitted curve at half-maximal effect
# Sequence of Cytochrome P450 3A4 (Homo sapiens) (P08684 whole entry, looked up): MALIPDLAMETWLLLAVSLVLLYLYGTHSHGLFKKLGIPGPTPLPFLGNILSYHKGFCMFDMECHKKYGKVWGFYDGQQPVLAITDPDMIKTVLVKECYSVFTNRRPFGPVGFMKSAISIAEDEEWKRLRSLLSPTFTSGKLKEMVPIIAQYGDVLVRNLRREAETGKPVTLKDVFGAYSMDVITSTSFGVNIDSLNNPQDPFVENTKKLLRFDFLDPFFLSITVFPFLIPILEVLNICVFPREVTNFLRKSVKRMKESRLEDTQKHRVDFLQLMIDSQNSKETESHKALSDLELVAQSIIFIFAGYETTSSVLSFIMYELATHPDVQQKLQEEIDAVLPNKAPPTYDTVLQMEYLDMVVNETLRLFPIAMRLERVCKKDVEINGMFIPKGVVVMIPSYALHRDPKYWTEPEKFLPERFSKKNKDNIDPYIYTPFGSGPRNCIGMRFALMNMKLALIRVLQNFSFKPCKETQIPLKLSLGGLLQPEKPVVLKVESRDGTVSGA
# Procedure, shortened: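 20 nM human CYP3A4 with 25 uM Luciferin-PPXE (at KM) in 200 mM KPO4, preincubated 10 min with compound; NADPH regeneration started a 60 min RT reaction. Luciferin detected by luminescence, normalized to 57 uM ketoconazole as full inhibition.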
# [4] = molecular target: Cytochrome P450 3A4 (Homo sapiens) (UniProt P08684); assay: qHTS Assay for Activators of Cytochrome P450 3A4 (AID 885); also: nearly all actives have a fitted effect of over 65% in size
# Procedure, shortened: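 20nM CYP3A4 + 25uM Luciferin-PPXE (=KM), 200mM KPO4; cpd 10 min RT; NADPH regen, 60 min RT; stop w/ detection buffer, 20 min; luminescence. Normalized to 57 uM ketoconazole.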
# [5] = qHTS profiling for inhibitors of Plasmodium falciparum proliferation (AID 504749); also: nearly all actives have a fitted effect of over 60% in size; conditions: P. falciparum in erythrocytes, SYBR Green DNA, 72 h, at 28.7 µM (top of the series)
# Procedure, shortened: (§1)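 Infected RBCs, 0.3% parasitemia/2.5% Hct final; cpd 72 h, 37 C, 5% CO2; lysis buffer with saponin/triton/SYBR Green I, o/n RT dark; FI 485/535; norm. to artemisinin (0.29 uM) and DMSO.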
# [6] = system: AA1029; assay: as above; conditions: P. falciparum in erythrocytes, SYBR Green DNA, 72 h; series mostly up to 28.7 µM
# Procedure, shortened: as §1
# [7] = system: ATS189; assay: as above; conditions: P. falciparum in erythrocytes, SYBR Green DNA, 72 h; series mostly up to 28.7 µM
# Procedure, shortened: as §1
# [8] = system: CP185; assay: as above; conditions: P. falciparum in erythrocytes, SYBR Green DNA, 72 h; series mostly up to 28.7 µM
# Procedure, shortened: as §1
# [9] = system: CP201; assay: as above; conditions: P. falciparum in erythrocytes, SYBR Green DNA, 72 h; series mostly up to 28.7 µM
# Procedure, shortened: as §1
# [10] = system: CP238; assay: as above; conditions: P. falciparum in erythrocytes, SYBR Green DNA, 72 h; series mostly up to 28.7 µM
# Procedure, shortened: as §1
# [11] = system: CP252; assay: as above; conditions: P. falciparum in erythrocytes, SYBR Green DNA, 72 h; series mostly up to 28.7 µM
# Procedure, shortened: as §1
# [12] = system: CP265; assay: as above; conditions: P. falciparum in erythrocytes, SYBR Green DNA, 72 h; series mostly up to 28.7 µM
# Procedure, shortened: as §1
# [13] = system: CP286; assay: as above; conditions: P. falciparum in erythrocytes, SYBR Green DNA, 72 h; series mostly up to 28.7 µM
# Procedure, shortened: as §1
# [14] = system: CP305; assay: as above; conditions: P. falciparum in erythrocytes, SYBR Green DNA, 72 h; series mostly up to 28.7 µM
# Procedure, shortened: as §1
# [15] = system: CP325; assay: as above; conditions: P. falciparum in erythrocytes, SYBR Green DNA, 72 h; series mostly up to 28.7 µM
# Procedure, shortened: as §1
# [16] = system: FAB9; assay: as above; conditions: P. falciparum in erythrocytes, SYBR Green DNA, 72 h; series mostly up to 28.7 µM
# Procedure, shortened: as §1
# [17] = system: PC15; assay: as above; conditions: P. falciparum in erythrocytes, SYBR Green DNA, 72 h; series mostly up to 28.7 µM
# Procedure, shortened: as §1
# [18] = system: PC49; assay: as above; conditions: P. falciparum in erythrocytes, SYBR Green DNA, 72 h; series mostly up to 28.7 µM
# Procedure, shortened: as §1
smiles,measurement,setting,value
C[C@H](C(=O)O)c1cccc(C(=O)c2ccccc2)c1,Potency,[1],inactive
same,Potency,[2],inactive
CCOc1ccc(/C=C/C(=O)c2cccs2)cc1,Potency,[3],inactive
same,Potency,[1],inactive
same,Potency,[2],inactive
COc1cc2c(C=O)c3c4c(cc(OC)c(OC)c4c2cc1OC)CCN3C,Potency,[3],2 µM (active)
same,Potency,[4],inactive
same,Potency,[1],22.4 µM (active)
same,Potency,[2],21.1 µM (active)
O=C(O)c1ccccc1-c1c2cc(Br)c(=O)c(Br)c-2oc2c(Br)c(O)c(Br)cc12,Potency,[1],inactive
same,"activity, negative = inhibition",[5]; parasite line A,7.94%
same,"activity, negative = inhibition",[5]; parasite line B,-13.6%
same,Potency,[6],inactive
same,Potency,[7],inactive
same,Potency,[8],inactive
same,Potency,[9],inactive
same,Potency,[10],inactive
same,Potency,[11],inactive
same,Potency,[12],inactive
same,Potency,[13],inactive
same,Potency,[14],inactive
same,Potency,[15],inactive
same,Potency,[16],inactive
same,Potency,[17],inactive
same,Potency,[18],inactive
NC(=O)CCC1NC(=O)C(Cc2ccccc2)NC(=O)C(Cc2ccc(O)cc2)NC(=O)CCSSCC(C(=O)N2CCCC2C(=O)NC(CCCN=C(N)N)C(=O)NCC(N)=O)NC(=O)C(CC(N)=O)NC1=O (configuration not stated),Potency,[1],inactive
same,"activity, negative = inhibition",[5]; parasite line A,9.46%
same,"activity, negative = inhibition",[5]; parasite line B,7.06%
same,Potency,[6],inactive
same,Potency,[7],inactive
same,Potency,[8],inactive
same,Potency,[9],inactive
same,Potency,[10],inactive
same,Potency,[11],inactive
same,Potency,[12],inactive
same,Potency,[13],inactive
same,Potency,[14],inactive
same,Potency,[15],inactive
same,Potency,[16],inactive
same,Potency,[17],inactive
same,Potency,[18],inactive
CC(=O)OC1CCC2(C)C(=CCC3C2CCC2(C)C3C[C@@H]3O[C@]32C(C)=O)C1 (some centres not stated),Potency,[3],inactive
same,Potency,[1],inactive
same,Potency,[2],inactive
C[C@H]1O[C@@H](O[C@H]2[C@@H](O)C[C@H](O[C@H]3[C@@H](O)C[C@H](O[C@H]4CC[C@]5(C)C6CC[C@]7(C)[C@@H](C8=CC(=O)OC8)CC[C@]7(O)C6CC[C@@H]5C4)O[C@@H]3C)O[C@@H]2C)C[C@H](O)[C@@H]1O (some centres not stated),Potency,[3],inactive
same,Potency,[1],inactive
same,Potency,[2],inactive
